Results on ten compounds are retold here after PubChem BioAssay (NCI).

The panel holds about 83,000 compounds, 20% with a hit somewhere; the sample as a whole holds those more often.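 How to read the values: 0–100, growth inhibition (40 = 60% inhibited); 0, no net growth; -100 to 0, cell death (-40 = 40% of starting cells died; -100 = all dead).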 Values without a mark were called inactive. Active and inactive are the calls of the source. How the source made its calls: active means growth percent below 10; inactive means the rest.

Test systems include OVCAR-8 ovarian; OVCAR-5 ovarian; OVCAR-4 ovarian; SK-OV-3 ovarian; IGROV1 ovarian; OVCAR-3 ovarian; HS 578T breast; NCI/ADR-RES ovarian; T-47D breast; BT-549 breast; MDA-MB-435 melanoma; SW-620 colon; MCF7 breast; HCT-116 colon; HCC-2998 colon; KM12 colon; RPMI-8226 leukemia.
Common to all, as to experiment: NCI-60 one-dose screen, 48 h (100 = growth as untreated, 0 = no growth, -100 = all killed)
Common to all, as to conditions: 10 µM unless noted

As for `CCn1c2ccccc2c2ccc(C(C)=O)cc21`, the growth in the experiment on OVCAR-8 ovarian is 104%; in the experiment with OVCAR-5 ovarian it was 89.9%; with OVCAR-4 ovarian, 96.7%; in the experiment on SK-OV-3 ovarian, 111%; in the experiment on IGROV1 ovarian, 111%; in the experiment with OVCAR-3 ovarian, 112%. The growth with HS 578T breast is 144%; in the experiment on NCI/ADR-RES ovarian it was 101%; in the experiment with T-47D breast it was 96.6%; with BT-549 breast, 96.9%; with MDA-MB-435 melanoma it was 104%; in the experiment on SW-620 colon, 114%. Further, the growth with MCF7 breast is 102%; with HCT-116 colon, 105%; with HCC-2998 colon, 108%; in the experiment with KM12 colon it was 115%.
Turning to `COC1=CC(c2ccc[nH]2)=N/C1=C\c1[nH]c(C)c(C(=O)CCC(=O)Oc2ccc3c(c2)CCC2C3CC[C@]3(C)C(=O)CC[C@@H]23)c1C` (stereo partly specified), the growth in the experiment on RPMI-8226 leukemia was 68.3%; with OVCAR-5 ovarian, 55.6%; in the experiment with SK-OV-3 ovarian, 85.5%; with IGROV1 ovarian, 79.5%; in the experiment with OVCAR-3 ovarian, 89.1%; in the experiment with HS 578T breast, 69.8%. Besides, the growth in the experiment on NCI/ADR-RES ovarian is 82.3%; in the experiment with T-47D breast, 79.2%; in the experiment on BT-549 breast, 70.2%; with MDA-MB-435 melanoma, 93.7%; with SW-620 colon it was 27.9%; with MCF7 breast, 50.2%. The results for the growth with HCT-116 colon, in the experiment with HCC-2998 colon and in the experiment with KM12 colon were 20.3%, 79.8% and 53.6%, respectively.
Regarding `CC1CC(C)/C(=N/NC(N)=O)C(C(O)CC2CCC(=O)NC2=O)C1` (stereo unspecified), the growth is 50.4% in the experiment on RPMI-8226 leukemia; 52.1% in the experiment on OVCAR-5 ovarian; 49.2% in the experiment on SK-OV-3 ovarian; 30.1% in the experiment with IGROV1 ovarian; 53.6% in the experiment with OVCAR-3 ovarian; 10% in the experiment with HS 578T breast. Further, the growth in the experiment with NCI/ADR-RES ovarian was 42.6%; in the experiment with T-47D breast it was 42.5%; with BT-549 breast, 53.1%; in the experiment on MDA-MB-435 melanoma, 34.3%; in the experiment with SW-620 colon, 34.3%; in the experiment with MCF7 breast it was 36.7%. Besides, the growth in the experiment with HCT-116 colon is 24%; with HCC-2998 colon, 58.8%; in the experiment with KM12 colon, 32.3%.
`CCCCN(CCCC)CCCOC(=O)c1ccc(N)cc1`: the growth in the experiment with RPMI-8226 leukemia was 68%; in the experiment with OVCAR-5 ovarian, 97%; in the experiment with OVCAR-4 ovarian, 84.2%; with SK-OV-3 ovarian it was 83.3%; in the experiment on IGROV1 ovarian it was 75.8%; in the experiment on OVCAR-3 ovarian, 102%. For the same compound, the growth in the experiment on HS 578T breast is 82.2%; in the experiment with NCI/ADR-RES ovarian it was 94.2%; in the experiment on BT-549 breast it was 82.4%; with MDA-MB-435 melanoma, -3.25% (active); in the experiment on SW-620 colon it was 74.6%; in the experiment on HCT-116 colon, 58.4%. Also, the growth in the experiment with HCC-2998 colon was 87.6%; with KM12 colon, 103%.
Turning to `CO[C@H]1/C=C/O[C@@]2(C)Oc3c(C)c(O)c4c(O)c(c(/C=N/N5CCN(C)CC5)c(O)c4c3C2=O)NC(=O)/C(C)=C\C=C\C(C)[C@H](O)[C@@H](C)[C@@H](O)[C@@H](C)[C@@H](OC(C)=O)[C@@H]1C` (stereo partly specified), the growth with RPMI-8226 leukemia is 108%; in the experiment on OVCAR-4 ovarian, 103%; in the experiment on SK-OV-3 ovarian it was 113%; with IGROV1 ovarian, 105%; with OVCAR-3 ovarian, 107%; in the experiment with HS 578T breast, 109%. Moreover, the growth in the experiment with NCI/ADR-RES ovarian is 105%; in the experiment with T-47D breast, 107%; in the experiment on BT-549 breast it was 99.2%; with MDA-MB-435 melanoma, 103%; in the experiment on SW-620 colon, 107%; in the experiment with MCF7 breast, 98.7%. The growth in the experiment with HCT-116 colon was 101%; in the experiment with HCC-2998 colon, 99.5%; in the experiment with KM12 colon, 100%.
For `CC(C)COCC(CN(Cc1ccccc1)c1ccccc1)N1CCCC1` (stereo unspecified), the growth in the experiment on RPMI-8226 leukemia was 46.4%; in the experiment with OVCAR-4 ovarian, 49.9%; in the experiment with SK-OV-3 ovarian, 74.9%; with IGROV1 ovarian, 53.3%; in the experiment on OVCAR-3 ovarian, 72.4%; in the experiment with HS 578T breast, 81.6%. For the same compound, the growth in the experiment with NCI/ADR-RES ovarian was 65.2%; in the experiment on T-47D breast, 66.1%; in the experiment on BT-549 breast it was 62.2%; in the experiment with MDA-MB-435 melanoma, 72.4%; in the experiment with SW-620 colon, 70.1%; with MCF7 breast, 45.8%. Also, the values for the growth in the experiment with HCT-116 colon, with HCC-2998 colon and in the experiment with KM12 colon were 36.7%, 44.8% and 56.2%, respectively.
As to `O=C1N(C2CCCCC2)C(=O)N1C1CCCCC1`, the growth was -16.7% (active) with RPMI-8226 leukemia; 28.9% with OVCAR-5 ovarian; 71.8% with SK-OV-3 ovarian; 59.7% with OVCAR-3 ovarian; -2.96% (active) in the experiment on HS 578T breast; 35.5% in the experiment with NCI/ADR-RES ovarian. In addition, the growth with T-47D breast was 43.7%; with BT-549 breast, 33.6%; with MDA-MB-435 melanoma it was 57.4%; in the experiment with SW-620 colon, 48.5%; in the experiment with MCF7 breast it was 42.9%; with HCC-2998 colon it was 49.3%. The growth in the experiment on KM12 colon is 7.4% (active).
As to `O=C(C=C=Nc1ccccc1)C(=O)N=C=Cc1ccccc1`, the growth in the experiment on OVCAR-8 ovarian is 60.8%; in the experiment on OVCAR-5 ovarian, 75.5%; in the experiment on OVCAR-4 ovarian, 50.6%; in the experiment on SK-OV-3 ovarian, 107%; in the experiment on IGROV1 ovarian, 51.5%; in the experiment with OVCAR-3 ovarian, 13.5%. Further, the growth in the experiment on HS 578T breast is 94.8%; in the experiment on NCI/ADR-RES ovarian, 65.5%; with T-47D breast, 17.7%; with BT-549 breast, -7.61% (active); in the experiment with MDA-MB-435 melanoma, 50.7%; in the experiment with SW-620 colon it was -26.3% (active). Further, the growth was 25.9% in the experiment with MCF7 breast, -36.3% (active) with HCT-116 colon, 74.1% in the experiment on HCC-2998 colon and 81.5% with KM12 colon.
As for `ClC1=C(Cl)C(=C2C(Cl)=C(Cl)C(Cl)=C2Cl)C(Cl)=C1Cl`, the growth with OVCAR-8 ovarian is 97.7%; in the experiment with OVCAR-5 ovarian, 115%; in the experiment with OVCAR-4 ovarian it was 100%; with SK-OV-3 ovarian, 91.6%; in the experiment with IGROV1 ovarian, 108%; in the experiment with OVCAR-3 ovarian, 114%. Also, the growth was 94.1% in the experiment on HS 578T breast; 105% with NCI/ADR-RES ovarian; 79.5% in the experiment with T-47D breast; 107% with BT-549 breast; 105% in the experiment on MDA-MB-435 melanoma; 102% in the experiment with SW-620 colon. Besides, the growth was 90.3% in the experiment with MCF7 breast, 101% in the experiment on HCT-116 colon, 109% in the experiment on HCC-2998 colon and 104% in the experiment on KM12 colon.
`Clc1ccc2nc(Cl)c3ccccc3c2c1`: the growth with OVCAR-8 ovarian was 50.8%; with OVCAR-5 ovarian it was 78%; in the experiment with OVCAR-4 ovarian, -42.6% (active); in the experiment with SK-OV-3 ovarian, 0.43% (active); with IGROV1 ovarian, 48.6%; in the experiment on OVCAR-3 ovarian it was 35.3%. The growth in the experiment on HS 578T breast was 56.8%; with NCI/ADR-RES ovarian, 74.8%; with T-47D breast it was -13.9% (active); in the experiment on BT-549 breast, 89.6%; with MDA-MB-435 melanoma, 50.3%; with SW-620 colon, 78.3%. In addition, the growth was 89.7% in the experiment with MCF7 breast, 19.4% in the experiment with HCT-116 colon, 89.3% with HCC-2998 colon and 55.7% in the experiment with KM12 colon.
